Data on 17 molecules can be found in article PMC5540273 (PLoS ONE, 2017).

Test systems include AKT3; ALK; ANKK1; AURKA; AURKB.
Holding throughout (conditions): concentration: 1 μM, replicates: in singlicate; n = 1
Another experiment deals with T1, AMPK-alpha1.
T1 construct: gene PRKAA1

In another experiment the test system is T2, AMPK-alpha2.
T2 construct: gene PRKAA2

Another experiment has as its system T3, ARK5.
T3 construct: gene NUAK1

The subject of another experiment is T4, ASK1.
T4 construct: gene MAP3K5

For the next experiment, the system named is T5, ASK2.
T5 construct: gene MAP3K6
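Note: KINOMEscan kinase panel screen.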

`CC(=O)Nc1n[nH]c2ncc(-c3ccccc3)cc12` [SB-548492]: the “%Inh” value worked out at 5% with AKT3; 0% in the experiment on ALK; 10% with AMPK-alpha1; 1% in the experiment with AMPK-alpha2; 20% in the experiment with ANKK1; 0% in the experiment on ARK5. The “%Inh” value is 20% in the experiment with ASK1, 23% in the experiment on ASK2, 16% in the experiment on AURKA and 17% with AURKB.
As for `NC(=O)c1sc(-n2cnc3ccccc32)cc1OCc1ccccc1F` [GSK1024306], the “%Inh” value is on record as 0% with AKT3; 5% in the experiment on ALK; 6% in the experiment on AMPK-alpha1; 0% in the experiment on AMPK-alpha2; 0% in the experiment on ANKK1; 31% in the experiment with ARK5. Also, the “%Inh” value with ASK1, in the experiment on ASK2, in the experiment on AURKA and in the experiment with AURKB was 0% each time.
Turning to `Oc1ccc2ncnc(Nc3ccc(OCc4ccccc4)cc3)c2c1` [GI262866], the “%Inh” value in the experiment with AKT3 is recorded as 0%; in the experiment with ALK it was 21%; in the experiment with AMPK-alpha1, 4%; with AMPK-alpha2, 0%; in the experiment with ANKK1, 0%; with ARK5 it was 15%. Besides, the “%Inh” value came to 0% in the experiment with ASK1, 7% in the experiment with ASK2, 0% with AURKA and 21% in the experiment on AURKB.
Consider `CCn1c(-c2ccncc2)nc2cnccc21` [SB-735216], for which the “%Inh” value in the experiment on AKT3 came to 0%; in the experiment with ALK, 6%; with AMPK-alpha1, 0%; in the experiment with AMPK-alpha2 it was 5%; with ANKK1 it was 21%; in the experiment with ARK5, 8%. Besides, the “%Inh” value was 0% in the experiment on ASK1, 20% in the experiment with ASK2, 7% in the experiment with AURKA and 29% in the experiment with AURKB.
Regarding `c1ccc(-c2ccc3c(-c4ccnc(Nc5ccc6c(c5)OCCO6)n4)cnn3n2)cc1` [GW818941], the “%Inh” value with AKT3 came to 18%; in the experiment with ALK, 0%; in the experiment on AMPK-alpha1, 19%; in the experiment with AMPK-alpha2, 25%; in the experiment with ANKK1, 4%; in the experiment with ARK5, 15%. The “%Inh” value with ASK1 was determined as 7%; in the experiment on ASK2, 0%; with AURKA, 0%; in the experiment on AURKB, 0%.
Take `Cc1cc(N2CCC(NS(=O)(=O)c3ccc(F)cc3)CC2)nc(Nc2cccc(C#N)c2)n1.O=C(O)C(F)(F)F` [GSK1653537]: the “%Inh” value with AKT3 stood at 0%; in the experiment with ALK it was 7%; in the experiment on AMPK-alpha1, 0%; in the experiment with AMPK-alpha2, 20%; in the experiment on ANKK1, 3%; in the experiment with ARK5, 15%. Also, the “%Inh” value with ASK1 came to 0%; in the experiment with ASK2, 3%; in the experiment with AURKA it was 0%; with AURKB it was 0%.
Regarding `CCC(CC)(CC)n1cnc2c(N)ncnc21` [SKF-97620], the “%Inh” value in the experiment with AKT3 is recorded as 2%; in the experiment with ALK it was 0%; in the experiment with AMPK-alpha1, 8%; in the experiment with AMPK-alpha2, 54%; in the experiment on ANKK1 it was 17%; in the experiment with ARK5 it was 0%. For the same molecule, the “%Inh” value in the experiment with ASK1 was 2%; in the experiment on ASK2, 26%; in the experiment with AURKA it was 28%; with AURKB, 24%.
Regarding `O=C(Nc1n[nH]c2nc(-c3ccco3)c(Br)cc12)c1ccc(CN2CCCC2)cc1.O=C(O)[C@H](O)[C@@H](O)C(=O)O` [SB-742352], the “%Inh” value in the experiment with AKT3 was found to be 8%; with ALK it was 0%; with AMPK-alpha1 it was 0%; in the experiment on AMPK-alpha2 it was 8%; in the experiment with ANKK1, 0%; with ARK5, 0%. Moreover, the “%Inh” value with ASK1, in the experiment with ASK2, in the experiment on AURKA and in the experiment on AURKB was 0% each time.
Turning to `CNc1nccc(-c2c(-c3ccc(F)cc3)ncn2C2CCN(C)CC2)n1` [SB-222903], the “%Inh” value in the experiment with AKT3 amounted to 0%; with ALK it was 0%; with AMPK-alpha1 it was 0%; in the experiment with AMPK-alpha2 it was 16%; with ANKK1, 0%; in the experiment with ARK5, 4%. The “%Inh” value in the experiment with ASK1 was 0%; in the experiment on ASK2 it was 0%; in the experiment with AURKA, 6%; in the experiment with AURKB, 0%.
For `CN1c2ccc(-c3ccc(C(=O)NCCO)cc3)cc2-c2[nH]ncc2S1(=O)=O`, the “%Inh” value with AKT3 came out at 12%; in the experiment on ALK, 44%; in the experiment on AMPK-alpha1 it was 16%; in the experiment on AMPK-alpha2, 0%; with ANKK1 it was 0%; in the experiment with ARK5 it was 0%. For the same molecule, the “%Inh” value in the experiment on ASK1 is on record as 34%; in the experiment on ASK2 it was 3%; with AURKA, 0%; in the experiment with AURKB, 37%.
On to `Fc1cccc(COc2ccc(Nc3ncnc4cc[nH]c34)cc2Cl)c1`, for which the “%Inh” value in the experiment with AKT3 is listed as 0%; in the experiment on ALK it was 0%; with AMPK-alpha1 it was 4%; in the experiment with AMPK-alpha2, 0%; with ANKK1 it was 40%; in the experiment on ARK5 it was 11%. In addition, the “%Inh” value in the experiment with ASK1 is reported as 11%; in the experiment with ASK2, 0%; in the experiment with AURKA it was 16%; in the experiment with AURKB it was 24%.
As to `Cc1ccc(C)c(NC(=O)NCCNc2ccnc(Nc3ccc(F)cc3)n2)c1` [GSK1379878], the “%Inh” value in the experiment with AKT3 came to 0%; in the experiment with ALK, 2%; in the experiment with AMPK-alpha1 it was 10%; in the experiment with AMPK-alpha2, 0%; with ANKK1, 5%; in the experiment with ARK5, 0%. Further, the “%Inh” value in the experiment with ASK1 is given as 0%; with ASK2, 0%; in the experiment on AURKA, 7%; with AURKB, 0%.
Take `Fc1ccc(Nc2nccc(-c3c(-c4ccc(Cl)cc4)nn4ncccc34)n2)cc1F` [GW829058]: the “%Inh” value with AKT3 was 15%; in the experiment on ALK it was 43%; in the experiment on AMPK-alpha1, 17%; in the experiment on AMPK-alpha2, 0%; with ANKK1, 10%; in the experiment with ARK5 it was 0%. For the same molecule, the “%Inh” value in the experiment on ASK1 is given as 2%; in the experiment on ASK2, 26%; in the experiment with AURKA it was 32%; with AURKB, 27%.
On to `CCCc1ccc(S(=O)(=O)NC2CCN(c3ccnc(Nc4ccc(OC)cc4)n3)C2)cc1` (centres unmarked) [GSK1379737], for which the “%Inh” value came out at 0% in the experiment on AKT3; 30% in the experiment on ALK; 0% in the experiment with AMPK-alpha1; 0% in the experiment with AMPK-alpha2; 0% in the experiment with ANKK1; 0% in the experiment on ARK5. The “%Inh” value is recorded as 0% in the experiment on ASK1, 0% in the experiment with ASK2, 0% in the experiment with AURKA and 32% with AURKB.
In the case of `FC(F)(F)c1ccc(-c2nn3ncccc3c2-c2ccnc(Nc3cccc(C(F)(F)F)c3)n2)cc1` [GW828205], the “%Inh” value with AKT3 is given as 15%; in the experiment on ALK it was 0%; in the experiment with AMPK-alpha1, 12%; in the experiment with AMPK-alpha2 it was 0%; in the experiment with ANKK1 it was 0%; in the experiment with ARK5, 6%. In addition, the “%Inh” value in the experiment with ASK1 is 0%; in the experiment with ASK2 it was 0%; in the experiment with AURKA, 0%; in the experiment with AURKB, 14%.
As for `Nc1n[nH]c2nnc(-c3ccccc3)cc12` [SB-517389], the “%Inh” value with AKT3 was 0%; with ALK, 29%; in the experiment with AMPK-alpha1 it was 0%; in the experiment with AMPK-alpha2, 16%; in the experiment on ANKK1 it was 0%; in the experiment on ARK5, 1%. For the same molecule, the “%Inh” value in the experiment on ASK1 is given as 61%; with ASK2 it was 0%; with AURKA it was 13%; in the experiment with AURKB, 32%.
Regarding `Clc1cccc(-c2nc(Nc3ccncc3)c3ccccc3n2)c1` [GW873004], the “%Inh” value in the experiment with AKT3 is reported as 1%; with ALK, 33%; in the experiment on AMPK-alpha1, 30%; with AMPK-alpha2, 9%; in the experiment with ANKK1, 0%; in the experiment on ARK5, 0%. For the same molecule, the “%Inh” value in the experiment on ASK1 was 13%; with ASK2, 0%; with AURKA it was 0%; with AURKB, 17%.
